Only a selection was taken, and hits are over-represented in it overall.
TTR transcr act = activators of transthyretin transcription | SH-SY5Y TTR promoter Gaussia luciferase, luminescence; 100% = recombinant luciferase protein wells | activation, % at 16.7 µM | 1.3% of 92,000 active | AID 1117267;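 active = activation above the mean of all tested compounds plus 3 SD, cut at about 9.5% in these data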;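 note: cells exposed to compounds for one day before reading; 0% = median of all test compound wells on the plate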
HuH7 TTR inh = HuH7 TTR transcription inhibition, counter-screen. HuH7 TTR promoter-Gaussia luciferase reporter, luminescence. inhibition, % at 16.7 µM. shares compounds with TTR transcr act. 4% of 1,100 active;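 active = average inhibition above the solvent-only control wells' mean plus 3 SD, cut at about 15% in these data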;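 note: 0% = cells with DMSO only and 100% = cells with inhibitor control FD; inhibitors lower well luminescence so higher value means more inhibition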
TTR act confirm = confirmation of human transthyretin transcription activators; shares compounds with TTR transcr act; SHSY5Y TTR promoter Gaussia luciferase, luminescence; 100% = purified Lucia enzyme wells, no cells; 1,100 tested, under 10 active; activation, % at 16.7 µM;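 active = mean activation above a set limit taken from the earlier primary screen, cut at about 11% in these data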;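 note: 0% = DMSO-treated cells and 100% = recombinant Lucia luciferase without cells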
* hit, by the source's call.

SMILES	TTR transcr act	others
CCOC(=O)C1CCCN(Cc2cc(OC)c(O)c(OC)c2)C1 (stereo unspecified)	25.0*	HuH7 TTR inh=-10.9;TTR act confirm=0.2
O=C(c1ccc(COc2ccccc2Cl)o1)N1CCCC1	10.4*	HuH7 TTR inh=-11.5;TTR act confirm=0.3
O=C(C1CCN(c2nnnn2-c2ccccc2)CC1)N1CCN(c2ccccc2)CC1	-1.5
Cc1ccc(C)c(S(=O)(=O)N2CCC3(CC2)OCCO3)c1	-1.3
COc1cc2c(cc1NC(=O)Nc1cccc(C)c1)oc1ccccc12	0.5
COc1ccc(Cc2nc3ccc(C(=O)NCc4cc(C)no4)cc3o2)cc1OC	9.9*	HuH7 TTR inh=1.4;TTR act confirm=0.1
COc1ccc(CN(C(=O)Cn2nnc3ccccc32)C(C(=O)NC(C)(C)C)c2ccco2)cc1 (stereo unspecified)	9.9*	HuH7 TTR inh=-8.9;TTR act confirm=-0.5
O=C(COn1nnc2ccccc21)N1CCN(Cc2ccccc2)CC1	-0.9
Cc1ccc(NC(=O)CSc2nc(N)cc(=O)[nH]2)cc1S(=O)(=O)N1CCOCC1	1.2
C1=CC2CCC1ON2c1ccccc1 (stereo unspecified)	16.7*	HuH7 TTR inh=-4.1;TTR act confirm=0.3
CC(=O)c1ccc(O)c(CC=C(C)C)c1O	-0.4
Cc1cc(NC(=O)COC(=O)c2c(C)c(C)c(C)c(C)c2C)no1	-1.0
CCOC(=O)c1c(C=O)c(C)n(Cc2ccc(Cl)cc2)c1C	-3.2
CCOCCCNC(=O)/C(C#N)=C/c1cc(C)c(O)c(C)c1	0.3
C[C@@H](NC(=O)c1nc[nH]c1C(=O)NCC(=O)OC(C)(C)C)c1ccccc1	3.9
CC(C)[C@H](NC(=O)[C@@H]1Cc2ccccc2CN1C(=O)OC(C)(C)C)C(=O)NCC1CCC(C(=O)O)CC1 (stereo partly specified)	-0.3
Cc1sc2nc(CN3CCCC3)nc(N3CCN(S(=O)(=O)c4cccc(F)c4)CC3)c2c1C	0.2
Cc1ccc(C(=O)CCC(=O)NN2C(=O)NC3(CCCCC3)C2=O)cc1	-1.8
Nc1nc(NCC2CCCO2)nc(Nc2ccc(Cl)cc2)c1[N+](=O)[O-] (stereo unspecified)	3.0
CCOC(=O)c1cnn(-c2ccccc2)c1NC(=O)c1ccccc1	-1.1
C/C=C/C=C\C(=O)Nc1cccc(C2=NOC3(C2)C[C@@H](C(N)=O)N(C(=O)/C(C)=C/C)C3)c1 (stereo partly specified)	-0.8
CN(Cc1ccccc1)c1ccc(C(CC(N)=O)NC(=O)Cc2ccc(Br)cc2)cc1[N+](=O)[O-] (stereo unspecified)	-4.1
CC(=O)c1cnc2nc(C)nn2c1C	1.1
Cn1cccc1CC(=O)N/N=C/C=C/c1ccccc1	3.7
C#CCNC(=O)C1=C[C@@H](C2CC2)C[C@@H](OCCCCO)O1	1.4
SMILES	TTR transcr act	others
COCc1nnc(NC(=O)CCN2C(=O)c3ccccc3C2=O)s1	-0.1
Cc1cc(Br)ccc1OCCNCc1ccccc1	-1.1
COCCn1nnnc1C(c1cc2cc(C)ccc2[nH]c1=O)N1CCc2ccccc21 (stereo unspecified)	0.4
CCOC(=O)N1CCC(NC(=O)c2ccc(CO)c(C(=O)NC3CCN(C(=O)OCC)CC3)c2)CC1	2.1
O=C(CNC(=O)c1[nH]cnc1C(=O)NC(c1ccccc1)c1ccccc1)OCc1ccccc1	10.7*	HuH7 TTR inh=-23.0;TTR act confirm=-0.6
COc1ccccc1NC(=O)c1cc(-c2ccc(OC)c(OC)c2)nc2ccccc12	-1.6
O=C(N/C(=C\c1cccs1)C(=O)N1CCOCC1)c1ccco1	-1.1
CSc1ncccc1C(=O)OCC(=O)NCc1cccs1	2.4
COc1cc(SC)ccc1C(=O)NCCNC(=O)c1nonc1N	14.4*	HuH7 TTR inh=-28.1;TTR act confirm=0.3
Cc1csc(C(=O)NN)c1N(C)C	-2.6
O=C(N/N=C/c1ccc([N+](=O)[O-])o1)C(=O)Nc1ccc(C(=O)O)cc1	3.0
COc1ccc(S(=O)(=O)N(C)C[C@@H]2Oc3ccc(NS(C)(=O)=O)cc3C(=O)N([C@@H](C)CO)C[C@H]2C)cc1	-0.7
C=Cn1cc(CNC[C@H]2O[C@@H](n3cc(C)c(=O)[nH]c3=O)C[C@@H]2O)c(C)n1	11.4*	HuH7 TTR inh=-13.2;TTR act confirm=-0.5
CC(C)Cc1cc(C(=O)NCCCN2CCOCC2)no1	11.2*	HuH7 TTR inh=1.9;TTR act confirm=-1.1
C[C@H]1CN([C@@H](C)CO)C(=O)Cc2cc(NC(=O)Nc3ccccc3)ccc2O[C@H]1CN(C)Cc1ccccc1	-3.3
O=[N+]([O-])c1ccc(NC(=S)N2CCN(c3ccc(F)cc3)CC2)cc1	-2.5
COc1cccc(NC(=O)CN(C)CC(=O)Nc2ccc(C)cc2Cl)c1	2.3
COc1cccc(NC(=O)CN(C)C(=O)c2c(-c3c(F)cccc3Cl)noc2C)c1	1.3
CCCOc1cccc(C2/C(=C(/O)c3ccc(OC)cc3)C(=O)C(=O)N2CCN(C)C)c1 (stereo unspecified)	3.8
Nc1nc(Nc2ccccc2)nc(N2CCOCC2)c1[N+](=O)[O-]	1.4
COc1ccc(-c2cc3ccccc3n2CC(O)Cn2nc(C)cc2C)cc1 (stereo unspecified)	-0.4
O=C(NCc1nc2ccccc2[nH]1)C1=C[C@H](C2CCCCC2)C[C@H](OCCCCO)O1	3.1
O=C(O)COCC(=O)NCc1nc(-c2ccc(C(F)(F)F)cc2)no1	1.7
COc1cccc(CNS(=O)(=O)c2cc3c4c(c2)CCC(=O)N4CCC3)c1	-1.2
CC(=O)c1cnc2cc(-c3cccc(Br)c3)nn2c1C	9.7*	HuH7 TTR inh=-1.3;TTR act confirm=0.4
SMILES	TTR transcr act	others
Cc1ccccc1Nc1nc2ccccc2n1C(C)C	-0.1
Cc1cccc(N2CCN(C(=O)N3CCOCC3)CC2)c1C	0.9
O=C(NCCN1CCOCC1)c1cc(-c2ccc(F)cc2)on1	4.3
C=CC[C@@H](CC(=O)NCCO)C(=O)N[C@@H](COC(=O)[C@@H](CC=C)CC(=O)OC(C)(C)C)Cc1ccccc1	6.0
Nc1[nH]c(C(=O)c2ccccc2)c(-c2ccc(Br)cc2)c1C(=O)NC1CCCCC1	1.9
C/C(CC(=O)Nc1ccc(Cl)cc1C(F)(F)F)=N\NC(N)=S	-0.9
O=C(Nc1ccc2c(c1)OCO2)C1CC(=O)N(CCc2ccccc2)C1 (stereo unspecified)	-1.6
CCOC(=O)/C=C1\SCC(=O)N1Cc1ccc(Br)cc1	0.4
CCOc1cc2[nH]c(=S)n(CCCOC)c(=O)c2cc1OCC	0.1
O=C1c2ccccc2NC(c2ccco2)N1NS(=O)(=O)c1ccccc1 (stereo unspecified)	-0.6
CCOc1ccccc1NC(=O)CNC(=O)Cc1ccccc1	-0.5
O=C(CCCN1C(=O)c2ccccc2C1=O)NCCc1ccc(OC(F)F)cc1	1.3
CN(C)CCCNC(=O)c1ccc(Cl)c(S(=O)(=O)N(C)c2ccccc2)c1	3.3
Cc1ccc(S(=O)(=O)N(C)C[C@@H]2Oc3ccc(NS(=O)(=O)c4ccccc4)cc3CC(=O)N([C@@H](C)CO)C[C@H]2C)cc1	-3.4
COc1ccc(/C=C/C(=O)OCc2csc(-c3ccccc3)n2)cc1OC	-1.2
COc1cccc2cc(C(C)N(CCCN3CCOCC3)C(=S)Nc3ccccc3C)oc12 (stereo unspecified)	14.0*	HuH7 TTR inh=-6.1;TTR act confirm=-0.8
C/C(=N\NC(=O)CSc1nc(C)cc(C)n1)c1cccs1	-0.5
Cc1ccccc1CNC(=O)c1cc(COc2ccc(F)cc2F)on1	-0.7
O=C(O)C1CCCCC1C(=O)Nc1ccc(F)c(F)c1 (stereo unspecified)	11.9*	HuH7 TTR inh=-6.9;TTR act confirm=0.1
O=c1c(Cc2ccc(Cl)cc2Cl)c(O)ccn1Cc1ccncc1	-0.2
Cc1cc(C(=O)C(C)Sc2cccc[n+]2[O-])c(C)n1-c1ccc(Cl)cc1 (stereo unspecified)	-2.4
Cc1ccnc2nc(C(=O)OCC(=O)NCCc3ccc(Cl)cc3)nn12	1.1
COc1cccc(NC(=O)CN(C)C(=O)c2cc(S(=O)(=O)NCc3ccccc3)ccc2C)c1	31.9*	HuH7 TTR inh=-20.1;TTR act confirm=0.7

From PubChem
